This is an account of results in PubChem BioAssay AID488969 (Vanderbilt High Throughput Screening Facility, 2010).

Each structure is given as a SMILES string. “And” between values parts separate entries of the source, which are not always exact repeats. Equal entries are not always repeated. In all, about 110,000 compounds were measured (“z-score”: median about -0.1, highest 2% from about 2 on). The sample holds the highest values, similar compounds and a random draw of the others, so the mix is not that of the screen. The source made the active and inactive calls.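 How the source made its calls: active means z-score in the third read window above 3 or below -3; inactive means the rest.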

Chain of Metabotropic glutamate receptor 8 (Rattus norvegicus) (P70579 whole entry, looked up): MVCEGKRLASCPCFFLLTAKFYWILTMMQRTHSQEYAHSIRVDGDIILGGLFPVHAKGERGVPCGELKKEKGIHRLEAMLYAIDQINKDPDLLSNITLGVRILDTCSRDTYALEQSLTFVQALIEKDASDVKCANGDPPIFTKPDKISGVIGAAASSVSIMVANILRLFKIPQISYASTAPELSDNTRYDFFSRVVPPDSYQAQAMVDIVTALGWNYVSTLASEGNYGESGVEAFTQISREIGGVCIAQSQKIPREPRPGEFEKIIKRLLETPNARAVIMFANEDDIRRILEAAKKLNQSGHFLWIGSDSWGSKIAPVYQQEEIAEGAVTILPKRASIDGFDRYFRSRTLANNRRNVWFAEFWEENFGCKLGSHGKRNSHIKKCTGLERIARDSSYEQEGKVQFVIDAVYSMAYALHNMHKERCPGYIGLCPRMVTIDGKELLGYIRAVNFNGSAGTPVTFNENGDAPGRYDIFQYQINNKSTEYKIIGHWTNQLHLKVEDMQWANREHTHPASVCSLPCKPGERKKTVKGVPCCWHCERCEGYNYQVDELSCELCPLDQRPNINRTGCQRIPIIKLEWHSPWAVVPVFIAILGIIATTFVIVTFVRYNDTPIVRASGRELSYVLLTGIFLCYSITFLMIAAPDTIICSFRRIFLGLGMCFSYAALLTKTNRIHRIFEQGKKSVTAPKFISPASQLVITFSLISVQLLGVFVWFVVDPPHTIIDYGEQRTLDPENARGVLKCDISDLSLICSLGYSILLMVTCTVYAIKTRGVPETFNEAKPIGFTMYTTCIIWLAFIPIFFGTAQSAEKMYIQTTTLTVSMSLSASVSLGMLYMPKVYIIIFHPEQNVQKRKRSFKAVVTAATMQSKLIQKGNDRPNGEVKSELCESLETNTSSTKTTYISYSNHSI

The test addresses Metabotropic glutamate receptor 8 (Rattus norvegicus) (UniProt P70579). The test can be described thus: rat mGluR8 modulators via GIRK flux, primary screen, cell-based, thallium flux, HTS (AID 488969). The conditions noted are these: HEK293 rat mGluR8, GIRK (G protein-gated inwardly rectifying potassium channel) thallium flux, FluoZin2; at 10 µM; stronger effect = higher value; submaximal glutamate (EC20) added with thallium.
`O=C(OC(C(=O)NCC1CCCO1)c1ccc(F)cc1)c1cccs1` (centres undefined) had a z-score of -0.0339. To `CCOP(=O)(OCC)C(Nc1ccccn1)c1ccc(F)cc1` (centres undefined) belongs -0.18; to `CCn1c2ccccc2c2cc(N)ccc21`, -0.216; to `O=C(c1cc(-c2ccc(Cl)cc2Cl)on1)N1CCOCC1`, -0.321.

As for `Cc1cc(NC(=O)COc2ccc(Cl)cc2Cl)n(-c2ccccc2)n1`, the z-score is 12.2 (active).

The compound `CCOC(=O)c1c(C)n(-c2ccc(C)cc2)c2c(CC(C)=O)c(Br)c(OC)c(O)c12` returned a z-score of -0.0818. The figure for `Cc1cccc(C(=O)NC(=S)Nc2ccc(S(=O)(=O)N3CCCCC3)cc2)c1` is -0.0168; for `CCCC12CN3CCN(CC(C3)/C1=N\NC(=O)c1ccccc1N)C2` it is -0.119; for `O=c1c2ccc(Cl)cc2[nH]c(=S)n1CCC1=CCCCC1` it is 5.05 (active). The figure for `O=C(Nc1ccc(N2CCOCC2)cc1N1CCOCC1)c1cccs1` is -0.508; for `CC(C)CNC(=S)NC(=O)c1ccc(Cl)cc1Cl` it is 13.8 (active); for `O=C(CNc1n[nH]c(=O)[nH]c1=O)N/N=C/c1cccnc1` it is -0.114. The figure for `COc1cc(CN2CCN(c3cccc(Cl)c3)CC2)cc(OC)c1OC` is -0.348; for `COc1ccc(CN(C(=O)CO/N=C/c2ccccc2)c2ccccc2C(=O)O)cc1` it is -0.413.

`CC1CCCCN1CCNC(=O)c1cc2c(=O)n(C)c3ccccc3c2n1C` (centres undefined): the z-score is 1.88. The figure for `Nc1nnc(-c2ccccc2)s1` is -0.337; for `COc1cc(OC)cc(C(=O)NC(=S)NNC(=O)Cc2cccs2)c1` it is 2.21; for `CCn1c(CNC(=O)c2ccco2)nnc1SCC(=O)Nc1cc(C)c(C)cc1Br` it is -0.121. To `Cc1c(Cl)cccc1NC(=S)NC1CCN(Cc2ccccc2)CC1` belongs -0.67. The figure for `O=C(CSc1nc2ccc(Cl)cc2[nH]1)Nc1ccc2c(c1)CCC2` is 3.89 (active). For the compound `Cc1ccc(Cn2c(CN3CC(C)OC(C)C3)nc3c2c(=O)[nH]c(=O)n3C)cc1` (centres undefined), the z-score was 0.0226. Consider `COC(=O)c1ccccc1NC(=S)NC(NC(=O)COc1ccccc1)C(Cl)(Cl)Cl` (centres undefined), for which the z-score is -0.203. The figure for `Cc1cc(NS(=O)(=O)c2ccc(NC(=S)NC(=O)c3ccccc3)cc2)no1` is 2.22. The figure for `Cc1ccc(NC(=O)CN2CCC(C(=O)c3ccc4c(c3)OCCO4)CC2)cc1` is -0.152; for `Cc1nc(Nc2ccc(F)cc2)[nH]c(=O)c1CCC(C)C` it is -0.00139; for `CCC1Cc2c(nc3c4c(nc(N5CCOCC5)c(C#N)c24)NC(C)=N3)O1` (centres undefined) it is -0.387. Consider `O=C(C(Cc1ccccc1)N1C(=O)C2C3C=CC(C3)C2C1=O)N1CCCCC1` (centres undefined), for which the z-score came out at -0.174. The figure for `CCOc1ccc(NC(=O)Nc2cccs2)cc1` is 2.37; for `O=C(Nc1ccccn1)C12CC3CC(C1)CC(C(=O)Nc1ccccn1)(C3)C2` it is 0.332; for `Fc1cccc2sc(Nc3nnc(-c4ccco4)o3)nc12` it is 16 (active). The figure for `Cc1ccccc1NS(=O)(=O)c1cc(S(C)(=O)=O)ccc1Cl` is -0.0663; for `S=c1[nH]cc(-c2ccccc2)n1-c1ccccc1Cl` it is 0.447.

`O=C(Nc1ccccc1C(=O)O)c1cccc(F)c1` yielded a z-score of -0.262. The figure for `Cc1ccc(S(=O)(=O)Nc2cc(C(=O)NCCN3CCCC3)ccc2N2CCCCC2)cc1` is 1.81; for `Cc1ccc(C)c(N2CCN(S(=O)(=O)c3c(C)noc3/C=C/N(C)C)CC2)c1` it is -0.559; for `CC(C)n1c(-c2ccccc2F)n[nH]c1=S` it is 0.0711.

Consider `O=C(Nc1cccc(F)c1)C1CCN(C(=O)c2ccccc2Cl)CC1`, for which the z-score is -0.486. The figure for `CC(=O)N1CCN(c2ccc(NCc3ccc(C(C)C)cc3)cc2)CC1` is 2.03; for `CCNC(=O)NC(=O)C(C)OC(=O)C1CCN(S(=O)(=O)c2ccc(C)c(C)c2)CC1` (centres undefined) it is -0.143; for `Cc1ccc(-n2nnnc2-c2cnn(-c3cccc(F)c3)c2C(F)(F)F)cc1` it is 0.0555. The figure for `COc1ccc(OC)c(NC(=O)C2CCN(Cc3cnn(-c4ccccc4)c3-n3cccc3)CC2)c1` is -0.109; for `O=C(OCC#CCSc1nnc(-c2ccccc2)o1)c1cccs1` it is -0.745; for `Cc1cc(N2CCOCC2)nc2ccc(NC(=O)CCC(=O)N3CCCC(C)C3)cc12` (centres undefined) it is 2.7. The figure for `O=C(NC(=S)Nc1ccc(N2CCOCC2)cc1)c1cccc(Cl)c1` is 4.95 (active); for `CN(C)c1ccc(NC(=O)c2ccc([N+](=O)[O-])cc2Cl)cc1` it is -0.282; for `CCC(=O)NC(c1cccs1)c1cc([N+](=O)[O-])c2cccnc2c1O` (centres undefined) it is -0.0253. As for `CCOc1ccccc1-c1nc(-c2ccncc2)no1`, the z-score was 0.0712. The figure for `COc1ccc(S(=O)(=O)N(CCc2ccccc2)CC(=O)O)cc1` is 2.73; for `Oc1[nH]c2ccccc2c1N=Nc1ccc(F)cc1` it is -0.405.

As for `Cc1ccccc1-n1c(C)nnc1SCc1cc(=O)oc2ccc3ccccc3c12`, the z-score is 0.0722. The figure for `Cc1ccc(-c2nn(C)c(=O)c3ccccc23)cc1CNS(C)(=O)=O` is -0.0971; for `O=C(CN1CCN(c2ccccc2)CC1)Nc1cccc(C(F)(F)F)c1` it is 0.756. To `COc1ccc(C(=O)NC(=S)N2CCC(C)CC2)cc1` belongs 14.2 (active); to `COC(=O)c1cc(OC)c(OC)cc1NC(=S)Nc1cccc(Cl)c1`, 0.731. To `Cc1ccc2oc(-c3cccc(NC(=S)NC(=O)c4cccs4)c3)nc2c1` belongs 3.78 (active); to `CCOc1cc(CNCc2ccccn2)ccc1OCC(=O)NC1CCCCC1`, -0.535; to `CC(C)C(=O)Nc1ccnc(-c2cccnc2)n1`, -0.0191. Compound `COc1ccc(C(C)N2CC34C=CC(O3)C(C(=O)O)C4C2=O)cc1` (centres undefined) came in with a z-score of 0.302. The figure for `Oc1c(C=NCc2ccncc2)sc2ccccc12` is 2.11; for `O=C(NN=C1C2CC3CC(C2)CC1C3)c1cccs1` it is 0.589; for `Cc1onc(-c2ccccc2)c1C(=O)Nc1cccc2nsnc12` it is -0.396. `Cc1[nH]c2ccc(F)cc2c(=O)c1SC(F)(F)C(F)F`: the z-score was -1.3. To `Cc1ccc(C)n1-c1ccc(N2CCOCC2)nc1` belongs -0.064; to `CSc1nc(N2CCCC2)c2c(c1C#N)CC(C)(C)OC2`, -0.933. The figure for `CCc1nc2cc([N+](=O)[O-])c([N+](=O)[O-])cc2[nH]1` is -0.0776.

`O=C(c1cn(-c2ccccc2)nc1-c1cccs1)N(CCO)Cc1ccccc1`: the z-score was -0.178. On to `CCC/C(=N/NC(=O)c1cccc(Cl)c1)c1ccccc1`, for which the z-score is 5.45 (active). The figure for `O=C(O)CSc1cccc2cccnc12` is -0.347 and 0.372; for `CC1(C)Cc2nc3sc4c(SCC(=O)NCc5ccco5)ncnc4c3cc2CO1` it is -0.999. Take `COc1ccc(-c2cn3c(C)c(C(=O)N4CCN(c5ccc(F)cc5)CC4)sc3n2)cc1`: the z-score was 0.116. To `O=C(Cc1ccc([N+](=O)[O-])cc1)Nc1nnc(C2CC2)s1` belongs 1.17. `COc1ccccc1N1CCN(CCCC(=O)c2ccc(F)cc2)CC1`: the z-score was -0.123. Turning to `O=C(N/N=C/C=C/c1ccccc1)c1cccc(Br)c1`, the z-score is 0.831. The figure for `CCOC(=O)c1cc(NC(=O)c2cc(C)on2)cc(C(=O)OCC)c1` is -0.369; for `CCCCCCCCCn1c2c(c(=N)c3c1CCC3)CCC2` it is 4.64 (active). In the case of `CCN(CC)S(=O)(=O)c1ccc(C(=O)Nc2nnc(C(C)C)s2)cc1`, the z-score was -0.2. To `COc1ccc(-c2nnc(Nc3nc4c(OC)cccc4s3)o2)cc1` belongs 17.1 (active). To `COc1cc2[nH]c(=S)n(CCCN3CCOCC3)c(=O)c2cc1OC` belongs 0.0597; to `CCc1ccc(N2CC(C(=O)Nc3ccc(C)c(S(=O)(=O)N4CCOCC4)c3)CC2=O)cc1` (centres undefined), 0.319. With `CCN1CCN(Cc2c(O)ccc3c(=O)c(-c4ccc(OC)c(OC)c4)c(C)oc23)CC1`, the z-score is -0.348. To `Clc1ccc(Cn2ncc3c(N4CCCCC4)ncnc32)cc1` belongs -0.535; to `CCCCn1c(SCc2nc(N)nc(Nc3ccccc3C)n2)nc2ccccc2c1=O`, 3.44 (active); to `CCOC(=O)C(=O)Nc1ccc2c(c1)OCO2`, 0.0617. The figure for `CCc1ccc2nc(N3C(=O)C(O)=C(C(=O)c4ccco4)C3c3cccs3)sc2c1` (centres undefined) is -1.1; for `Cc1ccc(S(=O)(=O)N(C)C)cc1NC(=O)COC(=O)CCC(=O)c1ccc(F)cc1` it is -0.39; for `COc1ccc(-c2nc(C)ncc2N=Nc2ccccc2)cc1` it is -0.33.

`Cc1ccc(C)c(-n2[nH]c3c4c(ccc3c2=O)C(=O)c2ccccc2C4=O)c1` returned a z-score of 0.0628. To `Cc1ccc(Cl)cc1NC1=C/C(=N\S(=O)(=O)c2cccs2)c2ccccc2C1=O` belongs -0.209.

Take `CC1CN(S(=O)(=O)c2cccc(C(=O)Nc3ccc4c(c3)CCC4)c2)CC(C)O1` (centres undefined): the z-score is -0.053.

As to `Cc1ccc(C(=O)N2CCN(c3ccc(C(F)(F)F)cn3)CC2)c(C)c1`, the z-score is -0.0998. To `Cc1cnc(NC(=O)COc2ccccc2Cl)s1` belongs 3.06 (active); to `CC(=O)c1cc2c(cc1NC(=O)c1cc3nc(C(C)C)cc(C(F)(F)F)n3n1)OCO2`, -0.248. The figure for `CCOC(=O)CSC1=Nc2ccccc2C2=NC(CC(=O)NCc3ccc(OC)cc3)C(=O)N12` (centres undefined) is 0.556; for `C/C(=N\NC(N)=S)C12CC3CC(CC(C3)C1)C2` it is 2.47; for `CC(C)c1nc(NCc2ccccc2)c(C#N)c2c1CCCC2` it is -0.133. `Cc1c(NC(=O)c2cc(-n3cnnc3)ccc2Cl)cccc1-c1nc2ccccc2o1` registered a z-score of -0.115. To `O=C1c2ccccc2OC2(C=Cc3ccccc3O2)N1Cc1ccccc1` (centres undefined) belongs 0.198; to `COc1cc(C(=O)CSc2nncn2C)cc(OC)c1OC`, -0.245; to `O=C(NC1CCCc2ccccc21)C1CCN(S(=O)(=O)c2ccccc2F)CC1` (centres undefined), -0.424.

Turning to `COc1ccc(NC(=O)CSc2nc(N)c3cc4c(nc3n2)CCCC4)cc1`, the z-score amounted to -0.916. In the case of `COc1ccc(-c2cc(C(F)(F)F)c3c(n2)sc2c(O)cc(=O)[nH]c23)c(OC)c1`, the z-score is 5.32 (active). `Cc1cc(=O)[nH]c(SCC(=O)NCCc2ccccc2)n1` had a z-score of 1.96. The figure for `CCn1c(SCc2nc(-c3ccc(OC)c(OC)c3)no2)nnc1-c1cccs1` is -1.5. To `COC(=O)c1cnn(-c2cc(Oc3cccc(C)c3)ncn2)c1N` belongs 0.309. For `COc1ccc(OCC(=O)N2CCN(c3nnc(-c4ccccc4)c4ccccc34)CC2)cc1`, the z-score was 0.267. To `COc1ccccc1NC(=O)N(Cc1ccco1)Cc1cc2ccc(C)c(C)c2[nH]c1=O` belongs -1.77; to `CSCCNC(=O)c1ccc(C(C)(C)C)cc1`, -0.121. `O=C(O)C1CCN(C(=O)c2ccc(Cl)cc2)CC1` yielded a z-score of 0.000989. The compound `Cc1nnc(SCC(=O)N2CCCc3ccccc32)[nH]c1=O` returned a z-score of -0.411.
